# Assay results reported in PubChem BioAssay (NCI).
# The panel holds about 83,000 compounds, 20% with a hit somewhere; the sample as a whole holds those more often.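 Method: cells in 96-well plates; compound added at one concentration; 48 h incubation; percent growth measured; values under 10 scored active.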 Unmarked numbers belong to inactive results. Active and inactive are the calls of the source.
# Assays:
# Test in all cases: NCI-60 one-dose screen, 48 h (100 = growth as untreated, 0 = no growth, -100 = all killed)
# Settings in all cases: 10 µM unless noted
# NCI-H23 lung = tested on: NCI-H23 lung
# NCI-H226 lung = tested on: NCI-H226 lung
# NCI-H322M lung = tested on: NCI-H322M lung
# HOP-62 NSCLC = tested on: HOP-62 NSCLC
# NCI-H460 lung = tested on: NCI-H460 lung
# HOP-92 NSCLC = tested on: HOP-92 NSCLC
# NCI-H522 lung = tested on: NCI-H522 lung
# A549/ATCC NSCLC = tested on: A549/ATCC NSCLC
# 786-0 renal = tested on: 786-0 renal
# COLO 205 colon = tested on: COLO 205 colon
SMILES,growth (NCI-H23 lung),growth (NCI-H226 lung),growth (NCI-H322M lung),growth (HOP-62 NSCLC),growth (NCI-H460 lung),growth (HOP-92 NSCLC),growth (NCI-H522 lung),growth (A549/ATCC NSCLC),growth (786-0 renal),growth (COLO 205 colon)
COc1ccc(C(=O)/C=C/c2ccc(Cl)c(Cl)c2)cc1S(N)(=O)=O,-23.6% (active),25.5%,21.3%,-47.1% (active),7.22% (active),31.2%,-47.2% (active),11.2%,-94.4% (active),-75.9% (active)
CN1CCN(Cc2ccc(C(=O)Nc3cccc(C#Cc4cccc5[nH]nc(N)c45)c3)cc2C(F)(F)F)CC1,-87.3% (active),-84% (active),-98.3% (active),-90.1% (active),-25.3% (active),-87.7% (active),-64.3% (active),-88.8% (active),-99.4% (active),-87% (active)
CNC(=O)c1cc(Oc2ccc3nc(NC(=O)Nc4cccc(OC(F)(F)F)c4)sc3c2)ccn1,6.71% (active),-24.5% (active),47.8%,-71.7% (active),29.9%,-63% (active),26.6%,35.2%,-50.7% (active),68.2%
COc1ccc(-c2ccnc(SCc3cc4cc(Cl)ccc4[nH]c3=O)n2)cc1,57.8%,-32.1% (active),87.8%,-17.3% (active),19.6%,-32% (active),34.2%,60.7%,-25.5% (active),105%
S=c1c2ccccc2nc2n1CCc1c-2[nH]c2ccccc12,62%,30.8%,60.6%,38.5%,71.2%,25.2%,56.7%,68.2%,46.9%,90.7%
CN(C)CCCNC(=O)c1cc(NC(=O)c2cc(NC(=O)c3ccc(C#Cc4ccccc4)cc3)cn2C)cn1C,-42.7% (active),4.56% (active),38.9%,8.16% (active),-28.9% (active),-26% (active),-95.3% (active),-14.8% (active),-86.9% (active),-74.9% (active)
COc1cc(CNC(=O)/C=C/c2ccc3c(c2)OCO3)ccc1OCc1cn(-c2cccc(C(F)(F)F)c2)nn1,1.63% (active),-44.8% (active),26.4%,1.47% (active),29.2%,-37.5% (active),27%,-3.39% (active),-44.7% (active),25.3%
Cn1cc(NC(=O)c2cc(NC(=O)c3ccc(/C=C/c4ccccc4)cc3)cn2C)cc1C(=O)NCCCN1CCOCC1,66.7%,77.4%,69.9%,90.9%,-51.6% (active),-18% (active),17.6%,26.9%,27.9%,-78.6% (active)
CC(=O)OC[C@@]1(C)C2CC[C@]3(C)C(CC=C4C5CC(C)(C)CC[C@]5(C(=O)Nc5ccc(C)cc5)CC[C@]43C)[C@@]2(C)C[C@@H](OC(C)=O)[C@@H]1OC(C)=O (stereo not given in full),49.3%,50.6%,72.8%,44.4%,13.5%,55.8%,48.9%,41.4%,57.1%,48.8%
Cc1ccc(-n2c(-c3cc4ccccc4nc3Cl)noc2=O)cc1,87.7%,77.7%,92.5%,65.1%,90.6%,70.6%,62.7%,85.7%,91.3%,103%
COc1cc(C2CC(c3cc(OC)c(OC)c(OC)c3)=NN2C(C)=O)ccc1OCc1ccc(F)cc1 (stereo not given),56.7%,49.8%,66.1%,74.2%,49%,17.3%,42.1%,50.8%,57.8%,58.5%
O=C1Nc2cc(Cl)ccc2/C1=C/c1cccc(OCc2ccccn2)c1,19.6%,38.6%,68.2%,17.4%,13.9%,-3.65% (active),-42.4% (active),37.5%,10.8%,51.7%
CC1=C(C(=O)OCc2ccccc2)C(c2ccc(-n3cncn3)cc2)n2c(nc3ccccc32)N1 (stereo not given),86%,77.6%,83.5%,64.6%,28.1%,73.9%,19.3%,60.1%,69.2%,37.9%
O=C(/C=C/Nc1ccc(Cl)cc1)c1ccc2c(c1)Nc1ccccc1S2,33.1%,8.89% (active),59.5%,-27.5% (active),13.3%,13.6%,34.9%,43.1%,-6.27% (active),62.5%
COc1cc(/C=C/C(=O)c2nnn(-c3ccc(Cl)cc3)c2C)cc(OC)c1OC,26.9%,40%,63.1%,37.2%,14.2%,38.7%,28%,34.9%,65.8%,41.5%
COc1ccccc1C(=O)NN1C(=O)/C(=C/C2=Cc3ccccc3OC2)SC1=S,106%,98.9%,99.4%,106%,120%,86.6%,97.9%,103%,104%,119%
COc1ccc(C(=O)/C=C/c2ccccc2Br)cc1S(N)(=O)=O,-21.4% (active),21.5%,20.6%,-18.7% (active),1.47% (active),76.8%,-67% (active),-81.4% (active),-78% (active),-72.8% (active)
N#Cc1c(-c2cccc(Cl)c2Cl)cc(-c2c[nH]c3ccccc23)[nH]c1=O,70.2%,8.48% (active),76.5%,80.1%,85.6%,-0.53% (active),70.2%,67.2%,16.9%,105%
COc1ccc(C2(SCCNCc3cc(N(C)C)ccn3)c3ccccc3C=Cc3ccccc32)cc1,13.5%,50.6%,35.1%,40%,-14% (active),0.307% (active),-17.2% (active),21.3%,23.5%,-29.8% (active)
Cc1ccc(NC(=O)[C@]23CCC(C)(C)CC2C2=CCC4[C@@]5(C)C[C@@H](O)[C@H](O)[C@@](C)(CO)C5CC[C@@]4(C)[C@]2(C)CC3)cc1 (stereo not given in full),29.5%,9.45% (active),69.3%,47.2%,3.15% (active),-19.6% (active),12.3%,20.5%,17.1%,-65.9% (active)
C=C1CCC2C3(C)COC(c4ccccc4F)OC3CCC2(C)C1CC(O)C1=CCOC1=O (stereo not given),80%,83.6%,99.5%,88.2%,82.3%,55.5%,-50.3% (active),67.7%,14.7%,22.5%
C[C@H](Nc1nc(NCCc2ccccc2)nc2ccccc12)c1ccccc1,-85.2% (active),-80.4% (active),-55.9% (active),-90.3% (active),-75.3% (active),-81.1% (active),-82.9% (active),-33.2% (active),-87.3% (active),-93.7% (active)
CC1=C(C(=O)OC(C)C)C(c2cccc(O)c2)NC(=S)N1 (stereo not given),106%,101%,103%,95.9%,110%,110%,91.8%,103%,106%,107%
COc1ccc(C(=O)/C=C/c2ccc(OCc3ccccc3)c(OC)c2)cc1OC,27.1%,79.1%,15.7%,35.3%,5.57% (active),38.3%,11.3%,14.4%,35.9%,51.5%
N#Cc1c(-c2ccc(Cl)cc2)nc2n[nH]c(-c3ccc(Cl)cc3)c2c1-c1cccs1,62.7%,54.1%,76.8%,62.8%,51.1%,15.7%,54.4%,54.9%,67.5%,53.2%
C=C1CC[C@@H]2[C@]3(C)COC(c4ccccc4)O[C@@H]3CC[C@@]2(C)[C@@H]1C/C=C1/C(=O)OCC1OC(C)=O (stereo not given in full),-18.5% (active),-79.8% (active),62.1%,-27.7% (active),15.1%,-36.3% (active),-90.2% (active),9.46% (active),-95.6% (active),-76.4% (active)
